Broadly, the Inhibition is the share of the control response that was lost under treatment. High values mean a strong effect, low ones a weak effect.

Consider 5 compounds from ChEMBL document CHEMBL1157539, “Thousands of chemical starting points for antimalarial lead identification” (Nature, 2010).

Common to all, as to format: functional
In assay [1] the test system is Plasmodium falciparum. The assay can be described thus: GSK_TCMDC: Inhibition of Plasmodium falciparum 3D7 in whole red blood cells, using parasite LDH activity as an index of growth. Test compounds present at 2uM.
Assay [2] concerns Plasmodium falciparum. The assay can be described thus: GSK_TCMDC: Inhibition of Plasmodium falciparum Dd2 in whole red blood cells, using parasite LDH activity as an index of growth. Test compounds present at 2uM.
The subject of the next assay is HepG2. The assay can be described thus: GSK_TCMDC: Percent inhibition of human HepG2 cell line. Test compounds present at 10uM.

Regarding `Fc1ccc2[nH]c(-c3ccc(-c4ccc(CN5CCCCC5)cc4)s3)nc2c1.O=C(O)C(F)(F)F`, the Inhibition in the assay on Plasmodium falciparum [1] was 92%; with Plasmodium falciparum [2], 100%; in the assay with HepG2, 42%.
For `O=C(NCCN1CCC(c2ccncc2)CC1)c1ccc(Nc2nccc(Nc3ccc(Oc4ccccc4)cc3)n2)cc1`, in that order: 100%, 90% and 17%.
`COC(=O)c1cc(C(O)CNC(C)CCCc2ccccc2)ccc1O.Cl` (stereo not given): the figures for the Inhibition with Plasmodium falciparum [1], with Plasmodium falciparum [2] and in the assay on HepG2 were 99%, 97% and 17%, respectively.
For the compound `CCOc1c(CNCCCCCCNCc2ccc3ccccc3c2OCC)ccc2ccccc12.CS(=O)(=O)O`, the Inhibition with Plasmodium falciparum [1] is given as 99%; with Plasmodium falciparum [2] it was 78%; in the assay with HepG2, 100%.
On to `O=C(NC1CCC(N2CCC(O)(c3ccc(F)cc3)CC2)CC1)c1cc2ccccc2[nH]1` (stereo not given), for which the Inhibition is reported as 94% in the assay with Plasmodium falciparum [1], 8% with Plasmodium falciparum [2] and 9% in the assay on HepG2.
